Experimental data as given in paper PMC5540273 (PLoS ONE, 2017).

Experiments:
Conditions in all cases: concentration: 1 μM, replicates: in singlicate; n = 1
[1] = tested on: CDKL2
[2] = tested on: CDKL3
[3] = tested on: CDKL5
[4] = tested on: CHEK1
[5] = tested on: CHEK2
[6] = tested on: CIT
[7] = tested on: CLK1
[8] = tested on: CLK2
[9] = tested on: CLK3
[10] = tested on: CLK4
[11] = tested on: CSF1R-autoinhibited
[12] = tested on: CSF1R
[13] = tested on: CSK
[14] = tested on: CSNK1A1L
[15] = tested on: CSNK1A1
[16] = tested on: CSNK1D
[17] = tested on: CSNK1E
[18] = tested on: CSNK1G1
[19] = tested on: CSNK1G2
[20] = tested on: CSNK1G3
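Further: KINOMEscan kinase panel screen.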

Structure (SMILES)	%Inh [1]	%Inh [2]	%Inh [3]	%Inh [4]	%Inh [5]	%Inh [6]	%Inh [7]	%Inh [8]	%Inh [9]	%Inh [10]	%Inh [11]	%Inh [12]	%Inh [13]	%Inh [14]	%Inh [15]	%Inh [16]	%Inh [17]	%Inh [18]	%Inh [19]	%Inh [20]
O=C(NCCCN1CCCC1=O)c1cnc(NCc2cc(Cl)ccc2Cl)nc1NC1CCNCC1	0%	20%	0%	0%	6%	0%	0%	0%	0%	0%	1%	100%	0%	1%	36%	28%	87%	1%	0%	0%
c1ccc(-c2ccc3c(-c4ccnc(Nc5ccc6c(c5)OCCO6)n4)cnn3n2)cc1 [GW818941]	16%	0%	0%	0%	0%	6%	52%	42%	0%	58%	0%	1%	84%	0%	40%	8%	0%	1%	11%	27%
CS(=O)(=O)CCNCc1nc(-c2ccc3ncnc(Nc4ccc(OCc5cccc(F)c5)c(Cl)c4)c3c2)cs1.Cl [GW583340]	2%	0%	0%	0%	0%	23%	33%	0%	12%	0%	0%	8%	12%	0%	0%	4%	45%	17%	0%	24%
Fc1ccc(-c2ncn(CCCNCc3ccccc3)c2-c2ccncc2)cc1	0%	1%	21%	17%	0%	27%	33%	1%	0%	0%	19%	4%	0%	22%	90.4%	96.6%	98.3%	5%	7%	20%
CCn1c(-c2ccncc2)nc2cnccc21 [SB-735216]	0%	25%	4%	0%	0%	0%	16%	0%	0%	16%	47%	2%	0%	10%	22%	8%	0%	6%	0%	4%
Cn1ccc2ncnc(Oc3ccc(NC(=O)Nc4cccnc4)c(Cl)c3)c21	3%	13%	14%	0%	9%	5%	0%	5%	4%	32%	0%	82%	0%	10%	8%	0%	0%	0%	5%	0%
FC(F)(F)c1ccc(-c2nn3ncccc3c2-c2ccnc(Nc3cccc(C(F)(F)F)c3)n2)cc1 [GW828205]	0%	0%	0%	0%	0%	16%	4%	0%	0%	0%	0%	0%	0%	5%	30%	24%	17%	2%	3%	2%
COc1ccc(NC(=O)Nc2ccc(C)c(-c3ccc(C(=O)Nc4ccncc4)cc3)c2)cc1 [GSK1398475]	30%	0%	0%	11%	0%	69%	28%	0%	4%	5%	0%	93.7%	0%	3%	0%	15%	36%	6%	6%	44%
Nc1nccc2scc(-c3ccc4c(c3)CCN4C(=O)Cc3cc(F)ccc3F)c12 [GSK2587663]	17%	0%	0%	8%	10%	27%	24%	0%	93.5%	19%	0%	67%	0%	1%	0%	14%	62%	0%	0%	10%
Nc1nc(-c2ccc3c(N)n[nH]c3c2)cc(N2CCCCC2)n1 [GSK2228768]	0%	0%	2%	0%	0%	18%	29%	0%	8%	19%	0%	1%	0%	1%	0%	11%	0%	0%	0%	4%
CN1CCC(n2cnc(-c3ccc(F)cc3)c2-c2ccnc(NC3CCNCC3)n2)CC1 [SB-229482]	22%	3%	0%	0%	39%	2%	0%	0%	4%	9%	47%	16%	0%	28%	95.1%	92.1%	93.4%	0%	0%	0%
O=C(c1ccc(-c2cc(-c3c[nH]nc3-c3ccccn3)ccn2)cc1)N1CCCC1 [GW792479]	24%	3%	0%	0%	0%	18%	0%	8%	0%	0%	0%	0%	17%	0%	59%	49%	30%	9%	9%	0%
N#Cc1ccc(Oc2ccc(Nc3ncnc4cc[nH]c34)cc2Cl)cc1	15%	3%	14%	4%	19%	22%	25%	19%	3%	21%	3%	7%	33%	15%	2%	5%	7%	8%	25%	21%
CNc1nccc(-c2c(-c3ccc(F)cc3)ncn2CCCN2CCOCC2)n1 [SB-222516]	6%	10%	2%	0%	43%	0%	4%	16%	18%	3%	0%	0%	0%	2%	0%	8%	19%	4%	10%	4%
COc1cc2ncnc(Nc3ccc(OCc4ccccc4Br)c(Cl)c3)c2cc1OC.Cl [GI261590]	26%	2%	0%	0%	47%	29%	28%	0%	0%	17%	10%	7%	7%	0%	0%	24%	24%	0%	0%	27%
Clc1ccc(-c2cc(-c3c[nH]nc3-c3ccccn3)ccn2)cc1 [GW681251]	11%	22%	0%	0%	0%	4%	13%	0%	4%	20%	0%	8%	0%	1%	18%	42%	33%	0%	0%	0%
COc1ccc(Nc2nccc(N3CCC(NC(=O)c4cccc(NC(C)=O)c4)C3)n2)cc1 (stereo not shown) [GSK1379732]	18%	0%	0%	0%	41%	43%	21%	0%	0%	12%	49%	1%	0%	7%	0%	13%	16%	9%	0%	24%
Nc1nc(-c2ccccn2)c(-c2ccnc3ccccc23)s1 [GW548057]	24%	0%	0%	0%	46%	6%	14%	16%	30%	40%	58%	19%	3%	38%	89%	83%	79%	11%	0%	27%
Cc1cc(N2CCC(NS(=O)(=O)c3ccc(F)cc3)CC2)nc(Nc2cccc(C#N)c2)n1.O=C(O)C(F)(F)F [GSK1653537]	24%	0%	0%	4%	0%	0%	14%	0%	0%	25%	0%	0%	0%	35%	25%	27%	52%	27%	5%	15%
C[C@H]1CC[C@@H](C(=O)Nc2ccccc2)CN1c1cc(-c2ccc3c(N)n[nH]c3c2)nc(N)n1 [GSK2283293]	17%	0%	0%	0%	0%	32%	18%	0%	0%	21%	26%	0%	0%	16%	0%	0%	7%	7%	0%	7%
COc1ccc(NC(=O)c2ccc(-c3cc(-c4nnc(C)o4)ccc3C)cc2)cc1 [GW595885]	13%	0%	0%	0%	0%	22%	17%	0%	94.8%	20%	7%	14%	0%	5%	0%	0%	0%	0%	0%	14%

Structure (SMILES)	%Inh [1]	%Inh [2]	%Inh [3]	%Inh [4]	%Inh [5]	%Inh [6]	%Inh [7]	%Inh [8]	%Inh [9]	%Inh [10]	%Inh [11]	%Inh [12]	%Inh [13]	%Inh [14]	%Inh [15]	%Inh [16]	%Inh [17]	%Inh [18]	%Inh [19]	%Inh [20]
Nc1nc(-c2ccc3c(N)n[nH]c3c2)cc(N2CCC[C@@H](C(=O)Nc3ccccc3)C2)n1.O=C(O)C(F)(F)F.O=C(O)C(F)(F)F [GSK2288359]	6%	0%	2%	0%	0%	23%	45%	29%	8%	21%	0%	13%	8%	0%	0%	0%	15%	8%	100%	25%
Cl.Fc1ccccc1COc1ccc(Nc2ncnc3ccc(-c4nnc(C(F)(F)F)o4)cc23)cc1Cl [GW424170]	0%	0%	0%	5%	7%	11%	31%	0%	4%	13%	0%	6%	0%	0%	0%	5%	22%	0%	0%	30%
CSc1ccc(NC2=C(c3ccccc3Cl)C(=O)NC2=O)cc1 [SB-342411]	14%	0%	0%	0%	0%	23%	74%	88%	43%	53%	0%	7%	7%	0%	0%	2%	19%	16%	0%	0%
Fc1ccc(Nc2nccc(-c3c(-c4ccc(Cl)cc4)nn4ncccc34)n2)cc1F [GW829058]	22%	21%	23%	12%	1%	0%	0%	10%	10%	5%	0%	14%	28%	3%	32%	60%	22%	0%	2%	0%
O=C(Nc1ccccc1F)NC1CCN(c2ccnc(Nc3ccc(F)cc3)n2)C1 (stereo not shown) [GSK1379722]	30%	0%	0%	8%	0%	2%	21%	0%	24%	17%	7%	4%	0%	0%	0%	13%	27%	0%	100%	8%
Cc1ccc(O)cc1Nc1cc(C(F)(F)F)nc2ccc(-c3ccncc3)cc12 [GW630823]	0%	0%	0%	34%	0%	0%	40%	16%	0%	20%	0%	3%	0%	23%	4%	15%	0%	6%	1%	5%
Fc1cccc(COc2ccc(Nc3ncnc4cc[nH]c34)cc2Cl)c1	14%	11%	15%	10%	13%	19%	7%	16%	10%	0%	0%	6%	24%	6%	2%	0%	10%	18%	18%	4%
CS(=O)(=O)CCNCc1ccc(-c2ccc3ncnc(Nc4ccc(OCc5ccccc5)c(Cl)c4)c3c2)o1.Cl [GW574783]	11%	0%	0%	6%	0%	23%	0%	0%	0%	21%	7%	0%	0%	20%	0%	15%	10%	0%	0%	6%
O=C(CCO)NCCn1ccc2ncnc(Nc3ccc(Oc4cccc(C(F)(F)F)c4)c(Cl)c3)c21	9%	0%	0%	0%	0%	0%	1%	0%	0%	5%	0%	0%	3%	0%	0%	0%	0%	0%	0%	0%
Cl.c1ccc(Cn2ncc3cc(Nc4ncnc5ccccc45)ccc32)cc1 [GW273749]	8%	0%	3%	0%	30%	26%	42%	6%	0%	4%	0%	22%	38%	12%	0%	15%	42%	12%	0%	30%
Cl.O=S(=O)(c1cccc(F)c1)c1ccc(Nc2ncnc3cc(Br)sc23)cc1Cl [GSK306886]	19%	0%	0%	0%	0%	23%	23%	0%	0%	0%	0%	8%	30%	0%	0%	36%	22%	0%	0%	33%
CCCc1ccc(S(=O)(=O)NC2CCN(c3ccnc(Nc4ccc(OC)cc4)n3)C2)cc1 (stereo not shown) [GSK1379737]	19%	0%	0%	0%	15%	32%	23%	0%	0%	6%	23%	10%	0%	7%	0%	14%	19%	0%	0%	21%
Nc1nc(-c2cccnc2)c(-c2ccnc3ccccc23)s1 [GW684083]	20%	0%	0%	0%	11%	45%	14%	0%	100%	38%	0%	1%	0%	9%	1%	65%	71%	10%	0%	13%
Clc1cccc(-c2nc(Nc3ccncc3)c3ccccc3n2)c1 [GW873004]	35%	13%	3%	0%	0%	57%	14%	0%	35%	52%	0%	0%	0%	7%	29%	12%	23%	3%	10%	18%
COC(=O)c1cccc(NC(=O)NCCNc2ccnc(Nc3ccc(F)cc3)n2)c1 [GSK1379883]	5%	0%	0%	0%	5%	35%	15%	0%	14%	42%	0%	14%	0%	4%	0%	3%	29%	0%	0%	25%
CC(C)(C)OC(=O)NC1CCCN(c2cc(-c3ccc4c(N)n[nH]c4c3)nc(N)n2)C1 (stereo not shown) [GSK2286096]	5%	0%	7%	0%	0%	26%	55%	27%	7%	16%	0%	10%	0%	0%	0%	5%	18%	24%	0%	24%
FC(F)(F)c1ccc(-c2cc(-c3c[nH]nc3-c3ccccn3)ccn2)cc1 [GW599550]	21%	0%	0%	0%	16%	37%	8%	4%	5%	29%	33%	0%	0%	0%	0%	48%	45%	10%	13%	13%
Cc1cccc(-c2nc(Nc3ccc4[nH]nnc4c3)c3ccccc3n2)n1 [GW867587]	25%	0%	0%	0%	0%	15%	0%	0%	0%	0%	0%	0%	0%	0%	0%	4%	0%	0%	0%	0%
Cn1cc(-c2ccc3c(c2)CCN3C(=O)Cc2cccc(C(F)(F)F)c2)c2c(N)ncnc21 [GSK2606414]	15%	0%	0%	19%	0%	11%	22%	0%	0%	19%	0%	6%	0%	14%	0%	8%	0%	0%	0%	17%
Nc1n[nH]c2nnc(-c3ccccc3)cc12 [SB-517389]	18%	69%	0%	10%	0%	29%	43%	32%	19%	19%	0%	18%	0%	10%	0%	6%	28%	7%	0%	17%
